The campaign covered roughly 96,000 compounds. About 20,000 (21%) were called active.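 The calls were made as follows: active = CYP2C19 inhibition above a set limit at 5 µM in the primary screen (cut at about 50% in these data); inactive = the rest.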 The list is a sample of the results.

In this assay the target is Cytochrome P450 2C19 (Homo sapiens) (UniProt P33261). The experiment in a line: blockers of cytochrome P450 2C19 activity – biochemical, luminescence, ADME assay, primary screen (AID 778).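 Also: plate controls were negative control wells for no effect and 2.5 mM tranylcypromine positive control for full effect.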 The note with it: CYP2C19 Supersomes, luciferin-H EGE luminescence, 30 min; at 5 µM; stronger effect = higher value.
Sequence of Cytochrome P450 2C19 (Homo sapiens) (P33261 whole entry, looked up): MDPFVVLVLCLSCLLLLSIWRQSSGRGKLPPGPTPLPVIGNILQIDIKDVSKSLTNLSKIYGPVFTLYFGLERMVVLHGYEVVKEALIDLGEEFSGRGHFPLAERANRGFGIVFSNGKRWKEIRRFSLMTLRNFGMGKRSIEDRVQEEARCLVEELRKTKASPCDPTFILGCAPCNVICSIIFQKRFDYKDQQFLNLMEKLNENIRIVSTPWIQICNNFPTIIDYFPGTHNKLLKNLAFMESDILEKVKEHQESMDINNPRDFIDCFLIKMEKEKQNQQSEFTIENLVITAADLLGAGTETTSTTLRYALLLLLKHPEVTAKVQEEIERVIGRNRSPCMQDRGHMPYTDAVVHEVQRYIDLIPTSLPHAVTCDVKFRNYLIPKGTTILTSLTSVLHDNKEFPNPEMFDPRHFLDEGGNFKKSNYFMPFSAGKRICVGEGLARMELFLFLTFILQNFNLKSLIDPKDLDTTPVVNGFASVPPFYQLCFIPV
`Nc1nonc1C(=O)NCCc1ccccc1`: the inhibition is 31.5% (inactive).

For `COc1ccc(-c2nn(-c3ccccc3)cc2C(=O)Nc2nc(CC(C)=O)ns2)cc1`, the inhibition is -1% (inactive).

Take `CCCOc1ccc(N2C(=O)CC(N(CCc3ccc(S(N)(=O)=O)cc3)C(C)=O)C2=O)cc1` (centres undefined): the inhibition was -16.6% (inactive).

On to `CCC1=C(C(=O)OC)C(c2cc(OC)ccc2OC)C(C#N)=C(N)O1` (centres undefined), for which the inhibition is 54.8% (active).

As to `COCCCNC(NC(=O)c1ccc(C)cc1)C(Cl)(Cl)Cl` (centres undefined), the inhibition was 24.3% (inactive).

For `COC(=O)c1sc(=S)n(-c2ccc(Cl)cc2)c1C`, the inhibition was 62.9% (active).

Take `CCCCNC(=O)C1CCCN(S(=O)(=O)c2ccc(S(=O)(=O)NCC(C)C)cc2)C1` (centres undefined): the inhibition is 6.5% (inactive).

Turning to `O=S1(=O)CC(NCc2ccccc2)C(Nc2ccc(Cl)cc2)C1` (centres undefined), the inhibition was 46.7% (inactive).

As for `Cc1ccccc1OC(=O)Cn1c(C(F)(F)F)nc2ccccc21`, the inhibition was 35.4% (inactive).

With `Cc1ccccc1NC(=O)NCc1ccco1`, the inhibition was -11.9% (inactive).

Consider `Cc1cc(C)n(C(=O)c2ccc(S(=O)(=O)N3CCCC3)cc2)n1`, for which the inhibition is 68.7% (active).

As to `CCOc1ccccc1N(CC(=O)NC1CCCCC1)C(=O)CCCC(=O)Nc1ccccn1`, the inhibition was 68.9% (active).

As for `Cc1cc2c(c(=O)n1C)C(C(C)C)C(C#N)=C(N)O2` (centres undefined), the inhibition was 3.4% (inactive).

For the compound `O=C1CSC2=NCN(c3ccccc3)CN12`, the inhibition is 3.1% (inactive).

Consider `CS(=O)(=O)c1ccc2nc(NC(=O)C3C4C=CC(C4)C3C(=O)O)sc2c1` (centres undefined), for which the inhibition was 0.7% (inactive).

For the compound `CN(C(=O)c1ccccn1)c1nnc(-c2ccccn2)s1`, the inhibition was 1.1% (inactive).

On to `CCc1ccc2nc3sc(C(=O)Nc4nnc(CC)s4)c(N)c3cc2c1`, for which the inhibition is 39.6% (inactive).

Turning to `Cc1[nH]n(-c2ccc([N+](=O)[O-])cc2)c(=O)c1C=NCCN1CCN(C(=O)c2ccccc2F)CC1`, the inhibition is 9.2% (inactive).

Take `Cc1nnc(N(Cc2ccco2)C(=O)c2ccno2)s1`: the inhibition is 80.5% (active).

For `Cc1cccn2c(=O)c3cc(C#N)c(=O)n(CCCN4CCOCC4)c3nc12`, the inhibition was 61.4% (active).

Take `O=C(C(Cc1ccccc1)n1cccc1)N1CCN(C2CCCCC2)CC1` (centres undefined): the inhibition is 98.1% (active).

Regarding `O=C(COc1ccccc1Cl)Nn1cnnc1`, the inhibition was 41.3% (inactive).

Consider `Cc1ccc(C(C(=O)NC2CCCC2)N(Cc2ccco2)C(=O)CCC(=O)Nc2ccccn2)cc1` (centres undefined), for which the inhibition was 10.6% (inactive).

For the compound `N#C/C(=C(/O)Cc1cccc2ccccc12)c1nc2ccccc2s1`, the inhibition was -0.2% (inactive).

For `CCC(C)Sc1nc(C)nc2c1c(=O)n(C)c(=O)n2C` (centres undefined), the inhibition is 32.5% (inactive).

On to `O=C1CC(Sc2ncn[nH]2)C(=O)N1c1ccccc1` (centres undefined), for which the inhibition is 14.1% (inactive).

Take `Cc1ccccc1CSc1nnc(-c2ccccn2)n1N`: the inhibition was 43.6% (inactive).

In the case of `Cc1cccc(NC(=S)N2CCC(c3nc4ccccc4s3)CC2)c1`, the inhibition is 8.3% (inactive).

Regarding `COc1c(O)cccc1-c1nnn(CCC(=O)OCC(=O)c2ccccc2)n1`, the inhibition was 19.5% (inactive).

For the compound `CN(CC#CCC(c1ccccc1)c1ccccc1)C(C)(C)C`, the inhibition was 46.1% (inactive).

Turning to `Cn1c(=O)c2c(nc(NCCc3ccccc3)n2Cc2ccccc2)n(C)c1=O`, the inhibition is 8.9% (inactive).

As to `Cc1ccc(S(=O)(=O)N2CCN(C(=O)CCC(=O)NC3CCCc4ccccc43)CC2)cc1` (centres undefined), the inhibition is 23.8% (inactive).

Take `O=C1c2ccccc2C2=Nc3ccccc3SC(c3ccccc3F)C12` (centres undefined): the inhibition is 8% (inactive).

On to `S=c1[nH]nc2c3c4c(sc3ncn12)CCCC4`, for which the inhibition is -8.5% (inactive).

Regarding `Cc1ccccc1OCC(=O)NCC(=O)OCC(=O)c1ccc2ccccc2c1`, the inhibition is -2% (inactive).

For the compound `O=C(CC1N=C2c3ccccc3N=C(SCc3ccccc3Cl)N2C1=O)NCc1ccco1` (centres undefined), the inhibition was 37.8% (inactive).

Consider `CC(=O)Nc1ccc(S(=O)(=O)N2CCCC2C(=O)O)cc1` (centres undefined), for which the inhibition was -6.9% (inactive).

Regarding `O=c1oc2c(Cl)cc(Cl)cc2cc1-c1nnc(Nc2ccccc2F)s1`, the inhibition is -3.7% (inactive).

As for `CCCc1cc(=O)[nH]c(SCc2ccc(C#N)cc2)n1`, the inhibition is 65.1% (active).

For `CCC(=O)N(C)C(c1ccccc1Cl)c1nnnn1-c1c(C)cccc1C` (centres undefined), the inhibition is 11.1% (inactive).

With `COc1cc(C(=O)OC(C)C(=O)NCC2CCCCC2)cc(NC(=O)c2ccco2)c1OC` (centres undefined), the inhibition is 38.3% (inactive).

As for `C=C(Br)CN1CCN(CC(=C)Br)CC1`, the inhibition is 9.1% (inactive).

For `Cc1c(Cl)c([N+](=O)[O-])nn1Cc1ccc(C(=O)N/N=C\c2cc(Cl)ccc2O)o1`, the inhibition is 31.1% (inactive).

Consider `CC1CN(C(=O)c2ccc3c(c2)OCO3)OC(c2ccccc2)O1` (centres undefined), for which the inhibition was 74.6% (active).

For the compound `c1ccc(CSCCc2ccncc2)cc1`, the inhibition is 99.8% (active).

Consider `COc1cc(NS(=O)(=O)c2ccc(N=Cc3c(C)[nH]n(-c4ccccc4)c3=O)cc2)nc(OC)n1`, for which the inhibition was -18% (inactive).

In the case of `O=C(Nc1ccccc1)N1CCN(Cc2ccccc2)CC1`, the inhibition was 76.7% (active).

In the case of `COc1ccccc1N1CCN(C(=O)c2cn(-c3ccccc3)nc2-c2cccnc2)CC1`, the inhibition is 93.8% (active).

Regarding `Cc1ccc(S(=O)(=O)N(C)C2(C)CCS(=O)(=O)C2)cc1` (centres undefined), the inhibition was 18.3% (inactive).

For the compound `O=C(OC1CCOC1=O)c1ccc(-c2nc3ccccc3s2)s1` (centres undefined), the inhibition was 11.3% (inactive).

Take `COc1ccc(C2=NOC(C(=O)NCc3ccco3)C2)cc1OC` (centres undefined): the inhibition is -4.7% (inactive).

For `CCOC(=O)N1CCN(C(=O)c2n[nH]c(=O)c3ccccc23)CC1`, the inhibition is -2.6% (inactive).

For the compound `Cc1ccc(-n2c(C)cc(/C=C(\C#N)C(=O)NCC3CCCO3)c2C)cc1` (centres undefined), the inhibition is 31.5% (inactive).

Consider `OCCNCCCCOc1ccccc1F`, for which the inhibition was -2.2% (inactive).

On to `CCOC(=O)N1CCN(C(=O)c2ccc3c(c2)N(Cc2ccc(C)cc2)CCS3)CC1`, for which the inhibition was 30% (inactive).

For `Cc1ccc(NC(=O)CCNS(=O)(=O)c2ccc3c(c2)oc(=O)n3C)cc1C`, the inhibition is 8% (inactive).

In the case of `CCOC(=O)c1cc2ccccc2nc1C`, the inhibition was 12.8% (inactive).

Turning to `CO/N=C(/CS(=O)(=O)c1ccc(Br)cc1)c1ccc(OC)cc1`, the inhibition was 100% (active).

In the case of `Nc1ccc(Nc2ccccc2)cc1`, the inhibition was 36.6% (inactive).

`CSc1nnc(CNC(=O)c2ccccc2)n1-c1ccc(F)cc1`: the inhibition is -4.4% (inactive).

Take `CCOc1ccc(NC(=O)N(CC(C)C)CC(C)C)cc1`: the inhibition is 11.8% (inactive).

As for `O=C1CCCC2=C1C(c1ccccc1)n1c(s/c(=C/c3cccc(F)c3)c1=O)=N2` (centres undefined), the inhibition is 34.6% (inactive).

For `COc1ccccc1NC(=O)/C=C/C(N)=O`, the inhibition was -0.2% (inactive).

As for `O=C1c2ccccc2C(=O)N1CCc1nn[nH]n1`, the inhibition is -6.8% (inactive).

For the compound `Cn1c(=O)cc(OCCCC(=O)N2CCN(c3ccccn3)CC2)c2ccccc21`, the inhibition was 30.2% (inactive).

As for `Cc1cc([N+](=O)[O-])c(N2CCC[C@@H]2C(=O)O)c([N+](=O)[O-])c1`, the inhibition is -5.1% (inactive).

On to `Cc1nnc(NC(=O)CSc2nc(C3CCCCC3)nc3ccccc23)s1`, for which the inhibition was -1.4% (inactive).

On to `CNC(=S)NNC(=O)c1sccc1OCc1ccccc1`, for which the inhibition was 20.4% (inactive).

`CCCOn1c(-n2nc(C)cc2C)nc2ccccc2c1=O`: the inhibition was 47.2% (inactive).

`O=S(=O)(NCc1ccccn1)c1ccc(F)cc1`: the inhibition is 40.5% (inactive).

As for `Cc1ccc(-n2ncc3c(N4CCN(c5ccc(F)cc5)CC4)ncnc32)c(C)c1`, the inhibition is -22.2% (inactive).

Take `CCCC(=O)Nc1nc2ccc(NC(=O)c3cccnc3)cc2s1`: the inhibition is 16.4% (inactive).

Turning to `O=C1CCc2cc(S(=O)(=O)N3CCC(C(=O)NCc4ccccc4Cl)CC3)ccc2N1`, the inhibition is 88.6% (active).

Take `CCOc1ccc(NC(=O)CCC(=O)n2nc(C)cc2C)cc1`: the inhibition was -8.5% (inactive).

In the case of `Cc1cccc(-n2cnc(C(=O)Nc3cccnc3)c2)n1`, the inhibition is 57% (active).

In the case of `CCOc1cccc(NC(=O)CC#N)c1`, the inhibition was -5.8% (inactive).

As to `Clc1ccc(Cn2ncc3c(NCc4cccnc4)ncnc32)cc1`, the inhibition is 66.5% (active).

Consider `CCOC(=O)C1C(=O)NCC1c1ccccc1` (centres undefined), for which the inhibition is -0.1% (inactive).

`CCOC(=O)c1c(C(C#N)C#N)cc(C)nc1C`: the inhibition was -4.1% (inactive).

For the compound `C/C(=C\C(=O)c1cccnc1)Nc1ccc(C)c(C)c1`, the inhibition was 37.2% (inactive).

Regarding `Cc1cc(C)n(-c2cc(Oc3ccccc3)ncn2)n1`, the inhibition was 15.9% (inactive).

As for `CCOC(=O)C1CCN(C(=O)C2CCN(S(=O)(=O)CC)CC2)CC1`, the inhibition was -18.2% (inactive).

Take `CCNc1nc(NCC)nc(N(C)n2cnnc2)n1`: the inhibition was -6% (inactive).

For the compound `COc1cc2c(cc1OC)C(c1ccc(C)o1)CC(=O)N2` (centres undefined), the inhibition is -11% (inactive).

Take `CCC(C)(C)n1nnnc1C(c1cccs1)N1CCN(Cc2ccccc2)CC1` (centres undefined): the inhibition is 61.8% (active).

As for `Cc1ccc(C(C)C)c(OCc2nnc(SCC(=O)Nc3nccs3)n2C)c1`, the inhibition is 17% (inactive).

`COc1ccc(CCn2c(-c3ccco3)nc3nc4ccccc4nc32)cc1OC`: the inhibition is 16.7% (inactive).

As to `Cc1nc(NC(=O)CN(C)S(=O)(=O)c2ccc(Cl)cc2)sc1C`, the inhibition was 62.6% (active).

For `O=C(CCc1ccc(S(=O)(=O)NC2CCCCC2)cc1)NCc1ccccc1`, the inhibition is 63.1% (active).

`COC(=O)c1ccc(NC(=O)CSc2nnc(CNc3ccc(OC)cc3)n2C)cc1`: the inhibition was 29.7% (inactive).

Consider `O=c1oc2cc(O)ccc2cc1-c1ccc(F)cc1`, for which the inhibition is 32.1% (inactive).

With `CC(=O)c1c(C)c[nH]c1C`, the inhibition is -14.8% (inactive).

For `CCOc1c2ccc(C(=O)NCc3ccc4c(c3)OCO4)cc2nn1C`, the inhibition is 31.5% (inactive).

In the case of `CC(=O)NNc1cc(=O)c2c(=O)n(C)c(=O)n(C)c2[nH]1`, the inhibition was -1.8% (inactive).

With `O=C1Nc2ccccc2C12Nc1ccccc1S2` (centres undefined), the inhibition was 80.5% (active).

For `O=C(CCCN1C(=O)CSc2ncccc21)N1CCN(c2cccc(C(F)(F)F)c2)CC1`, the inhibition is 34% (inactive).

In the case of `O=C(CCN1C(=O)c2ccccc2C1=O)Nc1ccncc1`, the inhibition was 36.2% (inactive).

With `O=c1c2cc3c(=O)n(CC4CCCO4)c(=O)c3cc2c(=O)n1CC1CCCO1` (centres undefined), the inhibition is 0.8% (inactive).

As to `COc1ccc(-c2nnc(SC(C)C#N)o2)cc1` (centres undefined), the inhibition was 10.9% (inactive).

For orientation: inhibition means the change of the read-out against control, counted positive when it falls.
